# Experimental data: article PMC7862700, “An all-to-all approach to the identification of sequence-specific readers for epigenetic DNA modifications on cytosine”
# Assays:
# Assay in all cases: DAPPL (digital affinity profiling via proximity ligation, sequencing); 10 mM Tris-HCl pH 7.5, 50 mM NaCl, 1 mM DTT, 4% glycerol, room temperature, 30 min; GST-TFs on glutathione beads, 16-mer random dsDNA library, 0.1% formaldehyde crosslink after washing; high values mean tight binding
# FEV = molecular target: T1, FEV (Homo sapiens, UniProt Q99581 1-238); conditions: protein: recombinant; tags: N-terminal GST; dsDNA, one strand shown
# T1 sequence: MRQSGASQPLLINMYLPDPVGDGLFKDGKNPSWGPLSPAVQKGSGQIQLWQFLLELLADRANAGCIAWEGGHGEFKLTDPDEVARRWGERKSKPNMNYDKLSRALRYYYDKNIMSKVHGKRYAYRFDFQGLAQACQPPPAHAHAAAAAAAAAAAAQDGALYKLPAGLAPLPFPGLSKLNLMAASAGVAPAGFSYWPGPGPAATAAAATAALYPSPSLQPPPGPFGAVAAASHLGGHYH
# Method in brief: (§1)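 Binding signal is each hexamer's read frequency for a factor divided by its frequency in the tag-only sample. The factors were GST-fused human transcription factors from yeast, captured on glutathione beads, DNA-barcoded and pooled with that sample. Pools were incubated with 200 nmole of a random double-stranded 16-mer DNA library in Tris/NaCl/DTT/glycerol buffer at room temperature for 30 min, then washed, crosslinked with 0.1% formaldehyde, proximity-ligated with BsaI/T4 ligase (1 h, 37 °C), PCR-amplified and sequenced on an Illumina NextSeq500.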
# ETV5 = ETV5 (Homo sapiens, UniProt P41161 1-510); conditions: protein: recombinant; tags: N-terminal GST; dsDNA, one strand shown
# ETV5, sequence (P41161 whole entry): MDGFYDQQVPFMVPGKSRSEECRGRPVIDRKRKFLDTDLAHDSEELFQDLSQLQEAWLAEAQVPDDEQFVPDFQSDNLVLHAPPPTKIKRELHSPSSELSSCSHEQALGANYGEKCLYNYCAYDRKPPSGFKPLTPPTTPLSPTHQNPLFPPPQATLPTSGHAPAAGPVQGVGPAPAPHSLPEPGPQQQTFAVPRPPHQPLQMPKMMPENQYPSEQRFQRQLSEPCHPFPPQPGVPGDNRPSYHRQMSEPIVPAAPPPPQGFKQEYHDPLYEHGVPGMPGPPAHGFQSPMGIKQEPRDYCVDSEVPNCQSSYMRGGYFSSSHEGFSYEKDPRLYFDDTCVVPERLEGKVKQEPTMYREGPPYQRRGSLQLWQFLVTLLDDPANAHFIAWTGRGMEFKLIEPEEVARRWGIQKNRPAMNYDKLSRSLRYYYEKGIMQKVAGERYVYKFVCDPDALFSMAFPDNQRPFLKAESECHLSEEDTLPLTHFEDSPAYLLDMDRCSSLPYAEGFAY
# Method in brief: as §1
# HSF1 = HSF1 (Homo sapiens, UniProt Q00613 1-529); conditions: protein: recombinant; tags: N-terminal GST; chain copies: 3; dsDNA, one strand shown
# HSF1, sequence (Q00613 whole entry): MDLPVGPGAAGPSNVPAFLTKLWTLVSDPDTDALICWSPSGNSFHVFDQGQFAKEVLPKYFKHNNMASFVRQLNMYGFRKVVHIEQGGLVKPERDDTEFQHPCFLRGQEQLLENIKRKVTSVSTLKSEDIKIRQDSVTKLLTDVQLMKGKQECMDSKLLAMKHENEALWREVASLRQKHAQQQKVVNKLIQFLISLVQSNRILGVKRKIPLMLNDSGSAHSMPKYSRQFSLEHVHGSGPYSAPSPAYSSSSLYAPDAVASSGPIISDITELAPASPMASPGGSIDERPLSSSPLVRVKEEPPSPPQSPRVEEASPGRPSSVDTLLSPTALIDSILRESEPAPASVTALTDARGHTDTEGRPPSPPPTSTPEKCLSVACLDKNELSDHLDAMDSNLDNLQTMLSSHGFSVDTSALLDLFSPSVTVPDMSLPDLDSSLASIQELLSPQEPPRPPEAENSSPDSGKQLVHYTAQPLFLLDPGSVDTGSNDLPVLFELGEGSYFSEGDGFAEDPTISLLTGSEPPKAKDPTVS
# Method in brief: as §1
# SPIC = molecular target: T2, SPIC (Homo sapiens, UniProt Q8N5J4 1-248); conditions: protein: recombinant; tags: N-terminal GST; dsDNA, one strand shown
# T2 sequence: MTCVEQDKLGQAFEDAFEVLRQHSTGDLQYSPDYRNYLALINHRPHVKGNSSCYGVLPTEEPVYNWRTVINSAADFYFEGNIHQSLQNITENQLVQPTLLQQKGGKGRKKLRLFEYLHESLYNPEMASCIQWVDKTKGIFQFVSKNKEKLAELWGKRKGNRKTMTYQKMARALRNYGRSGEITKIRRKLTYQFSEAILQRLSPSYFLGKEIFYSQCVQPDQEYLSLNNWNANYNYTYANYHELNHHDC
# Method in brief: as §1
# ELF4 = ELF4 (Homo sapiens, UniProt Q99607 1-663); conditions: protein: recombinant; tags: N-terminal GST; dsDNA, one strand shown
# ELF4, sequence (Q99607 whole entry): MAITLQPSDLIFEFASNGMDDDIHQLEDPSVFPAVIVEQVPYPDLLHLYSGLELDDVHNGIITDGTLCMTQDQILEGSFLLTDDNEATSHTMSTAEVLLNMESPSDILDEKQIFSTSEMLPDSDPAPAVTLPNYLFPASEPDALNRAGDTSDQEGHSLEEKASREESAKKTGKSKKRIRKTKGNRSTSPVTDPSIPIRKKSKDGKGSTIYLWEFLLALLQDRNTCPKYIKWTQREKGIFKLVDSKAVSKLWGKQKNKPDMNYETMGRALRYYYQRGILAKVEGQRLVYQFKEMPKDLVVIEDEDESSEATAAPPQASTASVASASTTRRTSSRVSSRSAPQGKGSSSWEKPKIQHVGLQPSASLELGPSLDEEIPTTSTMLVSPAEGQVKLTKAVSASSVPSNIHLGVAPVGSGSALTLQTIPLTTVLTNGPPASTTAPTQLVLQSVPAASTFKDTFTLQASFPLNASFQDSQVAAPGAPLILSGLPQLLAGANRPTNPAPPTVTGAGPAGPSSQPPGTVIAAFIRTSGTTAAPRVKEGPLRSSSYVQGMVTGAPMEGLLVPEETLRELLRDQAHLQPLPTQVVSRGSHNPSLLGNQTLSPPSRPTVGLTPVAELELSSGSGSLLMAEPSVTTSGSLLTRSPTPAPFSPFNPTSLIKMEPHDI
# Method in brief: as §1
# ELK4 = molecular target: T3, ELK4 (Homo sapiens, UniProt P28324-2 1-405); conditions: protein: recombinant; tags: N-terminal GST; dsDNA, one strand shown
# T3 sequence: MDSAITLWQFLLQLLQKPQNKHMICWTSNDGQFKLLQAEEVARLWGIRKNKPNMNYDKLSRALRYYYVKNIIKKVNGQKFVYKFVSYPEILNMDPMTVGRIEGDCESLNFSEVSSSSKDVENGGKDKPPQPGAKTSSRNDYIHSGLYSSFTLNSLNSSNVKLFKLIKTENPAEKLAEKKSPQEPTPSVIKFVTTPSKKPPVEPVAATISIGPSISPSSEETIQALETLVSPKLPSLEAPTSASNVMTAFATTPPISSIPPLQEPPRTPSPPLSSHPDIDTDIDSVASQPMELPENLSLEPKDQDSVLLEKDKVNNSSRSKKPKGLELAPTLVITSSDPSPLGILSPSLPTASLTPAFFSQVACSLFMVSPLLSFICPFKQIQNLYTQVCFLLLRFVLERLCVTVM
# Method in brief: as §1
# ETV2 = molecular target: T4, ETV2 (Homo sapiens, UniProt O00321 1-342); conditions: protein: recombinant; tags: N-terminal GST; dsDNA, one strand shown
# T4 sequence: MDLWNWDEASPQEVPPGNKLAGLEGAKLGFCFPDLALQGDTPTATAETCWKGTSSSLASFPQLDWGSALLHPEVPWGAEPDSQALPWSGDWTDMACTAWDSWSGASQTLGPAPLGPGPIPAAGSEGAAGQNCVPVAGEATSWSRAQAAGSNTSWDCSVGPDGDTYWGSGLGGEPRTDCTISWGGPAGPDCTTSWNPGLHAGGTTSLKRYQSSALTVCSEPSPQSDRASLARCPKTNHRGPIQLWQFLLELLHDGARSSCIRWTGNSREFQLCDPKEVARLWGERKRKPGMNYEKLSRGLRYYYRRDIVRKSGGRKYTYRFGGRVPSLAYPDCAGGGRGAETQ
# Method in brief: as §1
# ELF3 = molecular target: T5, ELF3 (Homo sapiens, UniProt P78545 1-371); conditions: protein: recombinant; tags: N-terminal GST; dsDNA, one strand shown
# T5 sequence: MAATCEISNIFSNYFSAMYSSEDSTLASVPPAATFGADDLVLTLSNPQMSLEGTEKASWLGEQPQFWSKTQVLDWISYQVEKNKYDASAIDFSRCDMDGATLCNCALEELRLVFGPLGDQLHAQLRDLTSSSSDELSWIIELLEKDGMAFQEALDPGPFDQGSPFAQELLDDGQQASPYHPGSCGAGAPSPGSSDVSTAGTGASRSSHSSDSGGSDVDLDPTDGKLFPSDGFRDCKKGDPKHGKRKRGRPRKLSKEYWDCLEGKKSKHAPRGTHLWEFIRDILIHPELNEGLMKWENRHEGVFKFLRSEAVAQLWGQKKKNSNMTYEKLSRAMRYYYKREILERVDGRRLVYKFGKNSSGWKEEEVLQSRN
# Method in brief: as §1
# CRX = CRX (Homo sapiens, UniProt O43186 1-299); conditions: protein: recombinant; tags: N-terminal GST; dsDNA, one strand shown
# CRX, sequence (O43186 whole entry): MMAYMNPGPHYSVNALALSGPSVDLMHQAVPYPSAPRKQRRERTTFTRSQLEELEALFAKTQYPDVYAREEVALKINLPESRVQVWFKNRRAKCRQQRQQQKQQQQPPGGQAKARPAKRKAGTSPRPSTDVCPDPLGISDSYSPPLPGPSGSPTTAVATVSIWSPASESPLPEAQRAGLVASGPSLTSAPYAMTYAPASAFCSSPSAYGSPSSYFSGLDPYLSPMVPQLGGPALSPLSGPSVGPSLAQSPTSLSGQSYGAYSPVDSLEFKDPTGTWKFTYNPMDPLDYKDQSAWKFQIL
# Method in brief: as §1
# ETV1 = ETV1 (Homo sapiens, UniProt P50549 1-477); conditions: protein: recombinant; tags: N-terminal GST; dsDNA, one strand shown
# ETV1, sequence (P50549 whole entry): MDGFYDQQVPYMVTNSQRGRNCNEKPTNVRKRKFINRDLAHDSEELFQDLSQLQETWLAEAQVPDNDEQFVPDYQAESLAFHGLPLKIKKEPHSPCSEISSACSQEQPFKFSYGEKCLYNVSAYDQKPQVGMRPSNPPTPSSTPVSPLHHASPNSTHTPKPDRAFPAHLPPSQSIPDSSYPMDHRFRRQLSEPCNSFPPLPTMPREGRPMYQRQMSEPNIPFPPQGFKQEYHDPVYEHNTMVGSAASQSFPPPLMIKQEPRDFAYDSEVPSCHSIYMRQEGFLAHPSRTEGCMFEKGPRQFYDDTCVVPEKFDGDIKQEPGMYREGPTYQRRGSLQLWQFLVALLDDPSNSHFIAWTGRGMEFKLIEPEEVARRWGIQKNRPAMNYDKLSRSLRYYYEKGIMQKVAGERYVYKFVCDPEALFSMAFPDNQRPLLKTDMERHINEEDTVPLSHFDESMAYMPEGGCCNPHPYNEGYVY
# Method in brief: as §1
# ERF = molecular target: T6, ERF (Homo sapiens, UniProt P50548 1-548); conditions: protein: recombinant; tags: N-terminal GST; dsDNA, one strand shown
# T6 sequence: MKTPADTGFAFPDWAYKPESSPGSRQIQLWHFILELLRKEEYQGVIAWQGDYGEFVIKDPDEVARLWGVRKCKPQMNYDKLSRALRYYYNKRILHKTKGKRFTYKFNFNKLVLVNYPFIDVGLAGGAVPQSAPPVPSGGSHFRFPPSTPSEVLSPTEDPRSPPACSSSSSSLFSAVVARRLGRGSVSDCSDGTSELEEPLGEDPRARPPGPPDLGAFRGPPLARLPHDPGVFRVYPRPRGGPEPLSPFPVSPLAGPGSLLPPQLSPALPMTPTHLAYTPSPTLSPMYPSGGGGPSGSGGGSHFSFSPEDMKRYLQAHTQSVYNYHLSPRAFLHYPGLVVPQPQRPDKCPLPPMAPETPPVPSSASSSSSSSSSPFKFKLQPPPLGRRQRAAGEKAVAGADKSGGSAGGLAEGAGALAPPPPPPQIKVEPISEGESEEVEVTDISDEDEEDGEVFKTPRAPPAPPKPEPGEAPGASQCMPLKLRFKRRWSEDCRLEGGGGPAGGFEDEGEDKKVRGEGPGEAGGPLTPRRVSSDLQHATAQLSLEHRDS
# Method in brief: as §1
# ETV3L = molecular target: T7, ETV3L (Homo sapiens, UniProt Q6ZN32 1-361); conditions: protein: recombinant; tags: N-terminal GST; dsDNA, one strand shown
# T7 sequence: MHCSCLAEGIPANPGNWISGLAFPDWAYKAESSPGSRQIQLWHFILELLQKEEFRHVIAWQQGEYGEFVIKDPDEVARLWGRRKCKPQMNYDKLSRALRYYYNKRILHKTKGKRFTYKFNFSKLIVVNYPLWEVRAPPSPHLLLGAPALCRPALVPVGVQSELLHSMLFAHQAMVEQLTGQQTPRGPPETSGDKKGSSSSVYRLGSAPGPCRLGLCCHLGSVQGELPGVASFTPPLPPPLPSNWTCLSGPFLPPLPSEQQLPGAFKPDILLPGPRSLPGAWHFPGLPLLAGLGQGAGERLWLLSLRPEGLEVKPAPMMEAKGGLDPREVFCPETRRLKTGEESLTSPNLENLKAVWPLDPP
# Method in brief: as §1
# ETS2 = molecular target: T8, ETS2 (Homo sapiens, UniProt P15036 1-469); conditions: protein: recombinant; tags: N-terminal GST; dsDNA, one strand shown
# T8 sequence: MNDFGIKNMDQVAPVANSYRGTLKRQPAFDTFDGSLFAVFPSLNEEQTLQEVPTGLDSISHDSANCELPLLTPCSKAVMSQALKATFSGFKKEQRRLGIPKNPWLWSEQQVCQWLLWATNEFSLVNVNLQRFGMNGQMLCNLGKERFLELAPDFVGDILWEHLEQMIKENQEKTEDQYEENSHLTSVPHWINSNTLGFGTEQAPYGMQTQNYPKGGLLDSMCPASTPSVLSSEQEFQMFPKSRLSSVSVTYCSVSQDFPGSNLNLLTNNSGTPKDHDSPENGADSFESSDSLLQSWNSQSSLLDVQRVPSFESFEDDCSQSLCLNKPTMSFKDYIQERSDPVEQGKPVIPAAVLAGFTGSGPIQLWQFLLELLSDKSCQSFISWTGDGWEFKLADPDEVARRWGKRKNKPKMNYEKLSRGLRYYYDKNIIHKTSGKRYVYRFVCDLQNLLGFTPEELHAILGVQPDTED
# Method in brief: as §1
# SPDEF = molecular target: T9, SPDEF (Homo sapiens, UniProt O95238 1-335); conditions: protein: recombinant; tags: N-terminal GST; dsDNA, one strand shown
# T9 sequence: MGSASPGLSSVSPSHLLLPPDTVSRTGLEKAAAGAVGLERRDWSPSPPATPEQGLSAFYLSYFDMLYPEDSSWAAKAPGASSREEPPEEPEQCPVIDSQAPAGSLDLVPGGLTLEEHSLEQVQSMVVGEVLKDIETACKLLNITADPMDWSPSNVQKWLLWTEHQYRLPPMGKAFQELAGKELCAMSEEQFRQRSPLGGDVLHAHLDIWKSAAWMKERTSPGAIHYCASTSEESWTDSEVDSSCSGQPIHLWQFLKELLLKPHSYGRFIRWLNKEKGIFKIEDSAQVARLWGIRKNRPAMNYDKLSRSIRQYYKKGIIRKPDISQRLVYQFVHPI
# Method in brief: as §1
# ETV7 = molecular target: T10, ETV7 (Homo sapiens, UniProt Q9Y603 1-341); conditions: protein: recombinant; tags: N-terminal GST; dsDNA, one strand shown
# T10 sequence: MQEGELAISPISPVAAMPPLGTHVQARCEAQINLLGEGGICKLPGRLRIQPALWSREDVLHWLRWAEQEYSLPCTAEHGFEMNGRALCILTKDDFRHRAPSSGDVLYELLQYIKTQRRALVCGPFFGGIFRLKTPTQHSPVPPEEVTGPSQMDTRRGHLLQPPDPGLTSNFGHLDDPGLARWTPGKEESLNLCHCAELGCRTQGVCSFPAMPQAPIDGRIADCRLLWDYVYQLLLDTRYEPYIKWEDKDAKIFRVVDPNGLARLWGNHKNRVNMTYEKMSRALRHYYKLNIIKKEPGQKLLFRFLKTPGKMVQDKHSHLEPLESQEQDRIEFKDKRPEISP
# Method in brief: as §1
# ELF5 = molecular target: T11, ELF5 (Homo sapiens, UniProt Q9UKW6-2 1-255); conditions: protein: recombinant; tags: N-terminal GST; dsDNA, one strand shown
# T11 sequence: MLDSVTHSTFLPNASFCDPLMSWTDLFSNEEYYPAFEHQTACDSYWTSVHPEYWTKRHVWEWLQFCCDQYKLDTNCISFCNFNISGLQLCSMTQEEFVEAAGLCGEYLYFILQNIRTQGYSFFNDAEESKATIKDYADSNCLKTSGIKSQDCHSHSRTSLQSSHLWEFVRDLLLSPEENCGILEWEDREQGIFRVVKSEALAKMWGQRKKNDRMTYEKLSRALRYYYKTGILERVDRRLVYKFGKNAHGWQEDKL
# Method in brief: as §1
# ETV3 = molecular target: T12, ETV3 (Homo sapiens, UniProt P41162-2 1-143); conditions: protein: recombinant; tags: N-terminal GST; dsDNA, one strand shown
# T12 sequence: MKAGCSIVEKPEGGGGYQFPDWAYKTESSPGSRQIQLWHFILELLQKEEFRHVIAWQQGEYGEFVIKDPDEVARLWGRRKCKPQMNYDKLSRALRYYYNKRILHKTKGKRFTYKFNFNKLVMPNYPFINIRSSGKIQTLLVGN
# Method in brief: as §1
# ETV6 = ETV6 (Homo sapiens, UniProt P41212 1-452); conditions: protein: recombinant; tags: N-terminal GST; dsDNA, one strand shown
# ETV6, sequence (P41212 whole entry): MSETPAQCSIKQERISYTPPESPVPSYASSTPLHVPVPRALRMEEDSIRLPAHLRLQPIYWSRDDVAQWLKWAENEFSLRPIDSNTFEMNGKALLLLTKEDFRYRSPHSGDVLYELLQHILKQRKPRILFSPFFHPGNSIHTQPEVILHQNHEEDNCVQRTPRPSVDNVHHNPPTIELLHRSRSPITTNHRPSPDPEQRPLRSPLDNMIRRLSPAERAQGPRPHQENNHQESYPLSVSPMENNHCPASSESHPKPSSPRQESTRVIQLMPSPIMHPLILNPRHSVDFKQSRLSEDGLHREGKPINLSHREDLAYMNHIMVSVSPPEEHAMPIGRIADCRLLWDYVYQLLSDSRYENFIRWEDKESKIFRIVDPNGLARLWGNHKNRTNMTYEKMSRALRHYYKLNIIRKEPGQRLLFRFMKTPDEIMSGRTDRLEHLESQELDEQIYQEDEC
# Method in brief: as §1
sequence,measurement,setting,value
TGTAAA,binding signal,FEV,"1.08 fold enrichment (6-mer frequency, TF over GST control)"
same,binding signal,ETV5,"1.16 fold enrichment (6-mer frequency, TF over GST control)"
same,binding signal,HSF1,"1.2 fold enrichment (6-mer frequency, TF over GST control)"
same,binding signal,SPIC,"1.24 fold enrichment (6-mer frequency, TF over GST control)"
same,binding signal,ELF4,"1.13 fold enrichment (6-mer frequency, TF over GST control)"
same,binding signal,ELK4,"1.1 fold enrichment (6-mer frequency, TF over GST control)"
same,binding signal,ETV2,"1.16 fold enrichment (6-mer frequency, TF over GST control)"
same,binding signal,ELF3,"1.23 fold enrichment (6-mer frequency, TF over GST control)"
same,binding signal,CRX,"1.2 fold enrichment (6-mer frequency, TF over GST control)"
same,binding signal,ETV1,"1.14 fold enrichment (6-mer frequency, TF over GST control)"
same,binding signal,ERF,"1.23 fold enrichment (6-mer frequency, TF over GST control)"
same,binding signal,ETV3L,"1.22 fold enrichment (6-mer frequency, TF over GST control)"
same,binding signal,ETS2,"1.24 fold enrichment (6-mer frequency, TF over GST control)"
same,binding signal,SPDEF,"1.16 fold enrichment (6-mer frequency, TF over GST control)"
same,binding signal,ETV7,"1.13 fold enrichment (6-mer frequency, TF over GST control)"
same,binding signal,ELF5,"1.1 fold enrichment (6-mer frequency, TF over GST control)"
same,binding signal,ETV3,"1.2 fold enrichment (6-mer frequency, TF over GST control)"
same,binding signal,ETV6,"1.03 fold enrichment (6-mer frequency, TF over GST control)"
